# From PubChem BioAssay
# Most compounds without a hit are left out; they make up all but 6% or so of the library.
# Bst PK mod = Pyruvate Kinase; purified pyruvate kinase, luminescence ATP production; ribose 5-phosphate activator present at AC10; Potency, µM; actives 1.2% (n = 51,000); in the data active means potency below about 11 µM; inconclusive means mostly about 12 µM to 25 µM;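 the screen sought inhibitors and activators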;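 further: scaled between full activation by ribose 5 phosphate and full inhibition by luteolin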
# DNA Pol III inh = qHTS Assay for Inhibitors of DNA Polymerase III Holoenzyme System. actives 0.25% (n = 71,000). Potency, µM (series often up to 57.1 µM), inactives show at the top dose activity change, negative = inhibition. AID 603, 2007. reconstituted DNA polymerase III holoenzyme replication, biochemical
#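 Reconstituted *E. coli* holoenzyme (0.35 nM Pol III, 1 nM beta, 154 nM SSB, 2 nM primase) was preincubated with compound for 15 min at RT. Synthesis on 1.4 nM ssM13Gori ran 35 min, then was stopped with PicoGreen/EDTA and read as dsDNA fluorescence.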
# ERK AVP block = qHTS Assay for Inhibitors of the ERK Signaling Pathway using a Homogeneous Screening Assay; HEK293-V1b, vasopressin-stimulated pERK AlphaScreen; Potency, µM (highest dose often 57.5 µM), for the others: at the highest dose activity, negative = inhibition, actives largely listed as inhibitors; actives 0.99% (n = 72,000); further: nearly all actives have a fitted effect of over 55% in size
#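 V1b-HEK293 cells; cpd 30 min 37C; 25 nM vasopressin 5 min; lyse 10 min; AlphaScreen beads 5 hr RT. Normalized to DMSO basal and 25 nM vasopressin; AC50 by Hill fit.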
# Tau fil binding = qHTS Assay for Tau Filament Binding; recombinant tau filaments, thioflavin S fluorescence, 15 h; filaments grown with octadecylsulfate alongside compound; Microtubule-associated protein tau (Homo sapiens), P10636; actives 2% (n = 71,000); Potency, µM (top dose mostly 57.1 µM), inactives show at the highest dose activity change, negative = inhibition;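 further: actives lower thioflavin S fluorescence by blocking filaments or displacing dye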
#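 Quantitative HTS: thioflavine S signal from ODS-induced tau filaments, excited at 450 nm, emission 510 nm. Conditions: 1 uM tau, 30 uM ODS, 15 h at 37 C, pH 7.4.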
# FLuc inh = qHTS Assay for Inhibitors of Firefly Luciferase; Luciferin 4-monooxygenase (Photinus pyralis), P08659; purified firefly luciferase, luminescence, 8 min; Potency, µM (doses to about 57.1 µM), for inactives: at the top dose activity change, negative = inhibition, most hits filed as inhibitors; actives 2.2% (n = 72,000); further: nearly all actives have a fitted effect of over 40% in size
# Target sequence (P08659 whole entry, looked up): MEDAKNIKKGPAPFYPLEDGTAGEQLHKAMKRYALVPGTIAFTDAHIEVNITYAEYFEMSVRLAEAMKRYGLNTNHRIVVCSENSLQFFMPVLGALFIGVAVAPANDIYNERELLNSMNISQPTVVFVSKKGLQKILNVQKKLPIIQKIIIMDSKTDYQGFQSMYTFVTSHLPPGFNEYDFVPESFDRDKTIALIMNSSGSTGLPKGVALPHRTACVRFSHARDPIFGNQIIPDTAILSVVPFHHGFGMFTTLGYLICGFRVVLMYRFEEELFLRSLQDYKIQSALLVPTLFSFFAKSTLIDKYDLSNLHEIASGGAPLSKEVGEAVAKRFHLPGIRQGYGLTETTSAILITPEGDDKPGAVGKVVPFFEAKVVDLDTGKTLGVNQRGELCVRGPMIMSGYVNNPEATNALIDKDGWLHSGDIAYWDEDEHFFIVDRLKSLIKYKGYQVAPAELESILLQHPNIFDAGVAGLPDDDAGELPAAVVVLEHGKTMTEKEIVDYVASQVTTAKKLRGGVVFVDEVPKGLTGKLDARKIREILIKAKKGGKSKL
#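 Titration-based qHTS; buffer 50 mM imidazole pH 7.2, 50 mM KCl, 7 mM MgCl2, 10 uM ATP, 0.01% Tween 20, 0.05% BSA; luciferase/luciferin detector mix added after compound; 8 min, ambient; luminescence.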
# 15-hLO inh = qHTS Assay for Inhibitors of 15-hLO (15-human lipoxygenase); purified 15hLO-1, xylenol orange hydroperoxide absorbance; Polyunsaturated fatty acid lipoxygenase ALOX15 (Homo sapiens), P16050; actives 1.4% (n = 74,000); Potency, µM (highest dose often 57.1 µM), for the others: top-dose activity change, negative = inhibition, hits mostly inhibitors; AID 887, 2007; further: nearly all actives have a fitted effect of over 55% in size
#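 Purified human 15hLO-1 (40 nM) in 25 mM Hepes pH 7.5, 0.01% Triton X-100, preincubated 15 min RT with compound, then 50 uM arachidonic acid for 6 min. Hydroperoxide read by ferrous/xylenol orange, 30 min; 573/405 nm absorbance ratio gave progress.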
# * hit, by the source's call; i = inactive; ? = inconclusive; · = no result given; [ ] = remark or other dose. Unless noted, the call rests on the fitted dose curve; in most records, active means well fitted curve in the direction sought with a large enough effect; inconclusive means small, poorly fitted or top-dose-only effect, or another doubt; inactive means no such curve, though single readings can be large; an effect the other way counts as inactive or inconclusive. Unless noted, on the % scale 0 is the no-effect control and ±100 the full control effect; potency means the concentration at half of the fitted maximal effect.
SMILES,Bst PK mod,DNA Pol III inh,ERK AVP block,Tau fil binding,FLuc inh,15-hLO inh
CCN(CC)S(=O)(=O)c1cccc(-c2nnc(C(=O)c3ccc(C(F)(F)F)cc3)o2)c1,>57,-3.2%,-3.3%,15.8µM*,0.3%,-8.3%
Cc1cc(C)n(-c2nc3ccccc3[nH]c2=O)n1,>57,-0.3%,17.9%,5.3%,0.8%,14.5%
CN(C)c1cccc(C(=O)Nc2cccc(F)c2)c1,·,-11.7%,-16.3%,-29.3%,15.8µM*,?
CCN(CC)CCOC(=O)c1c(C)oc2ccc(O)cc12,>57,-1.6%,-15.8%,-10.9%,1.6%,5.4%
COc1cccc(C(=O)N(Cc2cc3cc(C)ccc3[nH]c2=O)CC2CCCO2)c1 (configuration not stated),>57,-2.1%,?,17.7%,1.4%,?
O=c1c2ccccc2c2ccccc2c(=O)n1-c1cc2c3ccccc3ccc2c2ccccc12,·,-3.2%[11.4 µM],1.7%[11.5 µM],8.4%[11.4 µM],-8.4%[11.4 µM],14.5%[11.4 µM]
O=C(Nc1ccc2c(c1)nc1n2CCN(Cc2ccccc2)C1)c1cccs1,·,-1.1%,?,-28.0%,-5.2%,-6.5%
Cc1ccc(-c2cn3nc(C)c(C)nc3n2)cc1,5.54*,-0.8%,1.6%,365.1%,2.51µM*,1.2%
COc1ccc(Cl)cc1NC(=O)C1CSC(c2ccncc2)=N1 (configuration not stated),·,-7.3%,15.8µM*,11.2%,-1.4%,?
COc1cc2c(cc1NCc1ccccn1)oc1ccccc12,i,-7.4%,-17.8%,31.6µM*,-7.3%,?
c1ccc2oc(SCc3nc4ccccc4s3)nc2c1,·,4.0%,28.4%,-20.2%,15.8µM*,-14.1%
CC(=O)Nc1ccc2oc(-c3ccccc3Br)nc2c1,?,-1.6%,-18.4%,1.6%,10µM*,-22.5%
CCOC(=O)Cc1nnc2c(Nc3ccc(Cl)cc3)nc3nonc3n12,>57,-3.2%,-15.6%,15.8µM*,4.7%,-11.1%
CCOc1cccc(C(=O)Nc2cccc(-c3nnc(-c4ccc(C)cc4)o3)c2)c1,>57,2.7%,1.1%,67.0%,3.4%,5.5%
CCO[C@H](c1cc(OC)cc([N+](=O)[O-])c1OC)[C@H](C)/C=C\CC(=O)OC,·,·,3.8%[11.5 µM],·,3.1%[11.4 µM],7.0%[11.4 µM]
COCCn1c(=O)cnc2cnc(Oc3ccccc3)nc21,·,-10.4%,-12.2%,8.3%,1.0%[11.4 µM],8.2%
Cc1nnc(S(=O)(=O)c2ccc(N=Nc3c(N)nc(N)nc3N)cc2)s1,·,-11.8%[11.4 µM],-12.4%[11.5 µM],5.6%[11.4 µM],0.3%[11.4 µM],-1.0%[11.4 µM]
O=C(Nc1ccc2c(c1)Cc1ccccc1-2)c1ccco1,8.78*,-1.2%,?,28.5%,10µM*,-5.8%
CN1CCN(c2nc(-c3ccc(N(C)C)cc3)nc3ccccc23)CC1,·,-7.4%,17.2%,12.6µM*,-2.2%[2.29 µM],1.8%
Cc1ccc2nc(-c3cccnc3)oc2c1,i,-2.4%,12.4%,1.0%,25.1µM*,13.3%
O=C(CN1C(=O)c2cccc3cccc1c23)NCc1ccc2c(c1)OCO2,2.75*,2.0%,10.1%,83.9%,1.5%,-6.9%
CCN(CC)CC[n+]1ccc2c(C)c3[nH]c4ccc(O)cc4c3c(C)c2c1,·,1.26µM*,17.8%[11.5 µM],3.98µM*,-0.4%[11.4 µM],?
O=C(Nc1ccc(Cl)cc1)Nc1ccc(N2CCOCC2)cc1,>57,3.6%,-11.3%,-15.8%,-1.6%,12.3%
CC1=C(\C=C/C(C)=C/C=C\C(C)=C\CO)C(C)(C)CCC1,·,-1.8%,·,?,-0.3%[11.4 µM],·
COc1ccc2c(c1OC)C(=O)N(c1ccccn1)C2,i,-1.1%,3.3%,51.6%,?,4.1%
